PubChem BioAssay
Values joined by “and” are separate entries in the source; they are usually repeats but may differ in a detail not shown here. Equal entries are not always repeated. Inconclusive results are not listed. Active and inactive are the calls of the source. Cut-off read from the data, not from the text of the source, unless noted: active = inhibition above about 80%; inactive = the rest.

Columns and labels:
[1] = biological target: Mitogen-activated protein kinase 7 (Homo sapiens) (UniProt Q13164); experiment: ERK5 transactivation activators in reporter cells, primary screen, cell-based, HTS (AID 1508626;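 active = luciferase signal above three times the same-plate solvent-only control wells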;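 note: luciferase driven by Gal4-ERK5 fusion binding five Gal4 sites before minimal TATA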); conditions: HeLa Gal4-ERK5 transactivation, 18 h, at 5 µM, stronger effect = higher value
[2] = LFS_MB_1R medulloblastoma cell growth inhibition, synergistic combos for chromothripsis tumors, cisplatin or BGB combos (AID 1671452); conditions: LFS_MB_1R medulloblastoma cells, stronger effect = higher value;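 note: cells exposed for 96 hours before readout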
[3] = CRL2098 osteosarcoma cell growth inhibition, synergistic combos for chromothripsis tumors, BGB or cisplatin IC20 combos (AID 1671454); conditions: CRL2098 osteosarcoma cells, drug combinations, stronger effect = higher value;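 note: cells exposed for 96 h before readout; 0% = vehicle DMSO and 100% = killing by high DMSO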
[4] = HD-MB03 medulloblastoma cell growth inhibition, synergistic combos for chromothripsis tumors, BGB or cisplatin IC20 combos (AID 1671455; in the data active = inhibition above about 83%;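 note: 0% = vehicle DMSO and 100% = high DMSO as cytotoxic control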); conditions: HD-MB03 medulloblastoma cells, stronger effect = higher value
[5] = UWB1.289 ovarian carcinoma cell growth inhibition, synergistic combos for chromothripsis tumors, BGB or cisplatin combos (AID 1671456); conditions: UWB1.289 ovarian carcinoma cells, stronger effect = higher value;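 note: cells exposed to compound for four days; 0% = vehicle DMSO and 100% = killing by high DMSO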
[6] = LFS_MB_2R medulloblastoma cell growth inhibition, synergistic combos for chromothripsis tumors, cisplatin combos (AID 1671457); conditions: LFS_MB_2R medulloblastoma cells, stronger effect = higher value;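 note: cells exposed to compound for four days before readout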
[7] = UWB1.289_BRCA1 ovarian cancer growth, cell-based, BGB or cisplatin combinations (AID 1671459); conditions: UWB1.289 BRCA1 ovarian carcinoma, drug combinations, stronger effect = higher value
[8] = human astrocyte viability loss, single and combined drugs, cytotoxicity control for chromothriptic childhood tumor combination screen, cell-based, BGB or cisplatin IC20 combos (AID 1671460); conditions: Human astrocytes, drug combinations, stronger effect = higher value;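 note: cells exposed to compounds for 96 hours before viability readout; 0% = vehicle and 100% = killing control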
[9] = growth inhibition of BT084 medulloblastoma cells, cell-based, ICGC_MB145, cisplatin and BGB IC40 combos (AID 1671461); conditions: drug combinations, stronger effect = higher value;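 note: cells exposed to drugs for 96 hours; 0% = vehicle DMSO and 100% = high DMSO full killing control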
[10] = growth inhibition of RCMB18 medulloblastoma cells, cell-based, cisplatin and BGB IC40 combos (AID 1671462); conditions: stronger effect = higher value;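 note: cells exposed to compound for four days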
[11] = growth inhibition of CRL1545 osteosarcoma cells, cell-based, cisplatin and BGB IC20 combos (AID 1671464); conditions: stronger effect = higher value;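 note: cells exposed to compound for 96 hours before readout; 0% = vehicle DMSO and 100% = high DMSO killing control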
[12] = viability rescue of complex I mutant cybrids, primary screen, cell-based, galactose medium, ATP luminescence (AID 1645843;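 active = z-score of at least 1.8 in each of two replicates, scored against plate mean and spread of sample wells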;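 note: positive z means more ATP and so rescue of galactose-driven cybrid death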); conditions: complex I mutant cybrid cells, 72 h, stronger effect = higher value
[13] = biological target: ATP-dependent translocase ABCB1 (Homo sapiens) (UniProt P08183); experiment: MDR1 (ABCB1) efflux transporter inhibition, cell-based (AID 377; in the data active = fluorescence slope change above about 50%); conditions: MDR1-expressing cells, fluorescent substrate accumulation slope; stronger effect = higher value; concentration not given here
[14] = measured here: combination with BGB IC40, at 0.05 µM
[15] = measured here: combination with cisplatin, at 0.5 µM
[16] = measured here: combination with cisplatin, at 5 µM
[17] = measured here: combination with BGB at IC20, at 0.5 µM
[18] = measured here: combination with cisplatin at IC20, at 0.5 µM
[19] = measured here: combo with BGB at IC20, at 0.5 µM
[20] = measured here: combo with cisplatin at IC20, at 0.5 µM
[21] = measured here: inhibition with BGB combination, at 0.05 µM
[22] = measured here: inhibition with cisplatin combination, at 0.05 µM
[23] = BGB combination, concentration series, at 5 µM
[24] = cisplatin combination, concentration series, at 5 µM
[25] = measured here: combo with BGB IC20, at 0.5 µM
[26] = measured here: combo with cisplatin IC20, at 0.5 µM
[27] = cisplatin combination, at 0.5 µM
[28] = measured here: BGB IC40 combination 0.05 uM, at 0.05 µM
[29] = measured here: BGB IC40 combination, at 0.05 µM
[30] = measured here: with BGB IC20 combination, at 0.5 µM
[31] = measured here: with cisplatin IC20 combination, at 0.5 µM

ATP-dependent translocase ABCB1 (Homo sapiens), sequence (P08183 whole entry, looked up): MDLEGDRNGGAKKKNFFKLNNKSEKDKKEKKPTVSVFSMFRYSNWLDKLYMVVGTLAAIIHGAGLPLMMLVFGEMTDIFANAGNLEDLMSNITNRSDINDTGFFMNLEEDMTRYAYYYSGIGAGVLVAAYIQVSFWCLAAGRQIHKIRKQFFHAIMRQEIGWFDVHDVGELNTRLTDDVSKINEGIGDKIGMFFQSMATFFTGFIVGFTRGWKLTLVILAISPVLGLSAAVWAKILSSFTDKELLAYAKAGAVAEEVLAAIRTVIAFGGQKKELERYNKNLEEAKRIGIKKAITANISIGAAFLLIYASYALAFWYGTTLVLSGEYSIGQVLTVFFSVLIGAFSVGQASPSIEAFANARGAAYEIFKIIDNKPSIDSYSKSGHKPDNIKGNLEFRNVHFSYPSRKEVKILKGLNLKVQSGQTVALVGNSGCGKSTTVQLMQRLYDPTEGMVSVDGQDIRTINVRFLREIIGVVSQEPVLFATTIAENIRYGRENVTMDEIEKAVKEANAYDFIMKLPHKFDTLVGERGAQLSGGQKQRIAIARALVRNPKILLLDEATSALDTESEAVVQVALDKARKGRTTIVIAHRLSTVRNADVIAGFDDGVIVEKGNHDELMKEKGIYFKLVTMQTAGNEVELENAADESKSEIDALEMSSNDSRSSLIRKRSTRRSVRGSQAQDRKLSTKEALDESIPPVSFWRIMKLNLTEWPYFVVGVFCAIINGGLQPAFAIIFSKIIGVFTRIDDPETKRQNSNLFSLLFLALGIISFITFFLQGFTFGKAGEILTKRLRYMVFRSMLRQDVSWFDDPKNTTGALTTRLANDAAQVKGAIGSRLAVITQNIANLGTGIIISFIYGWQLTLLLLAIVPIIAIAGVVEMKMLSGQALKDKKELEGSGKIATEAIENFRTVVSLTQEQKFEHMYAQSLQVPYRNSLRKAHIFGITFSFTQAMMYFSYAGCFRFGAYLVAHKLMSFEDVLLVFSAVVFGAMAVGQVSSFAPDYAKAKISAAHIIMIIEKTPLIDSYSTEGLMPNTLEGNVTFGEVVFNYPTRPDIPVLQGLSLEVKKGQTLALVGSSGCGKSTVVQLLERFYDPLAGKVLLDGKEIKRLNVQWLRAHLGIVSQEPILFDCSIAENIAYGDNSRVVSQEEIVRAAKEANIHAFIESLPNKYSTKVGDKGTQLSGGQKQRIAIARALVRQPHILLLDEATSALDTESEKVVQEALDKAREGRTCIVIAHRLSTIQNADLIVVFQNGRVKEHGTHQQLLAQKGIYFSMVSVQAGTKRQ
Mitogen-activated protein kinase 7 (Homo sapiens), sequence (Q13164 whole entry, looked up, the tested form may be a part): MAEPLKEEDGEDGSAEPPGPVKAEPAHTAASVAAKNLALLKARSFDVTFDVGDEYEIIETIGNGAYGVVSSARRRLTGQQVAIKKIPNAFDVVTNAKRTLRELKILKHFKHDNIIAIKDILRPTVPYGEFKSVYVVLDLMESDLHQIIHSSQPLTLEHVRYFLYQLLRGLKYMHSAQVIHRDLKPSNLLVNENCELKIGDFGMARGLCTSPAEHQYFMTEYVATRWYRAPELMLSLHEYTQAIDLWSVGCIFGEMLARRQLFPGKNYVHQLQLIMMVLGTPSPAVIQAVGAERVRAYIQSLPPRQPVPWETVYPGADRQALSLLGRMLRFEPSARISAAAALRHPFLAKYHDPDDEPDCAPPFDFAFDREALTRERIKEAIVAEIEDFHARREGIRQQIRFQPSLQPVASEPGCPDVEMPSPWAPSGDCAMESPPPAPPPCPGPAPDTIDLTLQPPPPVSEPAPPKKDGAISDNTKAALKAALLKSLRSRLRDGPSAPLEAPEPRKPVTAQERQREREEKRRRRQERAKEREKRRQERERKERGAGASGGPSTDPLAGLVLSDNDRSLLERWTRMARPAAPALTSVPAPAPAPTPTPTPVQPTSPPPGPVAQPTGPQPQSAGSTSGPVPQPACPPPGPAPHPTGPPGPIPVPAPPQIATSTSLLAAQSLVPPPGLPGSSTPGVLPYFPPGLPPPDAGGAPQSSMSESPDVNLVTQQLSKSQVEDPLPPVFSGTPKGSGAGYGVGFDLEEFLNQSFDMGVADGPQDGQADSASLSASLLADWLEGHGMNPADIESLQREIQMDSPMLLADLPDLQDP

With `CC[N+](CC)(CC(=O)Nc1c(C)cccc1C)Cc1ccccc1` as the molecule, how does the luciferase signal [1] read?
Its luciferase signal is 36 AU (inactive).

With `O=C(Oc1ccccc1C(=O)O)c1ccccc1O` as the molecule, how does the luciferase signal [1] read?
The luciferase signal was 64 AU (inactive).

With `O=c1cc[nH]c(=O)[nH]1` as the molecule, how does the inhibition ([2]; at 0.5 µM) read?
Its inhibition is -40% (inactive).

And the inhibition [2, 14]?
Its inhibition is -59%.

And the inhibition [2, 15]?
The inhibition was -48%.

And the inhibition [2, 16]?
Its inhibition is -36.2%.

What about the inhibition ([3]; at 0.5 µM) of the same molecule?
Its inhibition is -92.2% (inactive).

What about the inhibition [3, 17] of the same molecule?
The inhibition was -94.9%.

What about the inhibition [3, 18] of the same molecule?
The inhibition was -107%.

And the inhibition ([4]; at 0.5 µM)?
The inhibition was -17.8% (inactive).

What about the inhibition [4, 19] of the same molecule?
Its inhibition is -14.7%.

What about the inhibition [4, 20] of the same molecule?
Its inhibition is -22.4%.

And the inhibition ([5]; at 0.5 µM)?
The inhibition was -18% (inactive).

And the inhibition [5, 21]?
Its inhibition is -36%.

What about the inhibition [5, 22] of the same molecule?
Its inhibition is -27.8%.

And the inhibition ([6]; at 0.5 µM)?
The inhibition was -17.4% (inactive).

And the inhibition [6, 15]?
The inhibition was -11.9%.

What about the inhibition [6, 16] of the same molecule?
Its inhibition is -19.1%.

What about the inhibition [7, 23] of the same molecule?
The inhibition was -12.9%.

What about the inhibition ([7]; at 0.5 µM) of the same molecule?
Its inhibition is -25% (inactive).

What about the inhibition [7, 24] of the same molecule?
The inhibition was -6.49%.

And the inhibition ([8]; at 0.5 µM)?
Its inhibition is -8.86% (inactive).

And the inhibition [8, 25]?
Its inhibition is 4.39%.

What about the inhibition [8, 26] of the same molecule?
The inhibition was -31.7%.

And the inhibition ([9]; at 0.5 µM)?
Its inhibition is -12.8% (inactive).

And the inhibition [9, 27]?
Its inhibition is -14.2%.

What about the inhibition ([9]; cisplatin combination, at 5 µM) of the same molecule?
Its inhibition is -53.2%.

And the inhibition [9, 28]?
The inhibition was -11.4%.

And the inhibition ([9]; single agent, at 5 µM)?
The inhibition was -17.3%.

What about the inhibition ([10]; at 0.5 µM) of the same molecule?
Its inhibition is -17.6% (inactive).

What about the inhibition ([10]; cisplatin combo, at 5 µM) of the same molecule?
Its inhibition is -19.1%.

What about the inhibition [10, 29] of the same molecule?
The inhibition was -3.59%.

What about the inhibition [10, 15] of the same molecule?
Its inhibition is -29.1%.

What about the inhibition ([10]; single agent, at 5 µM) of the same molecule?
Its inhibition is -18.8%.

And the inhibition ([11]; at 0.5 µM)?
The inhibition was -72% (inactive).

What about the inhibition [11, 30] of the same molecule?
The inhibition was -50.2%.

What about the inhibition [11, 31] of the same molecule?
The inhibition was -82.8%.

And the inhibition ([11]; single agent, at 0.05 µM)?
Its inhibition is 4.62%.

And the inhibition ([11]; single agent, at 5 µM)?
Its inhibition is -35%.

With `CC1CCc2c(N3CCC(O)CC3)c(F)cc3c(=O)c(C(=O)O)cn1c23` (stereo not drawn) as the molecule, how does the z-score [12] read?
The z-score was 1.2 (inactive).

For `CN1CCC(=C2c3ccccc3CCc3cccnc32)CC1`, which z-score [12] is on record?
Its z-score is 0.04 (inactive).

Which z-score [12] does the source give for `C[C@@H](O)[C@H]1C(=O)N2C(C(=O)O)=C(SCCN=CN)C[C@H]12` here?
The z-score was -0.195 (inactive) and 0.375 (inactive).

Which luciferase signal [1] does the source give for `CCOc1ccc2nc(S(N)(=O)=O)sc2c1` here?
The luciferase signal was 40 AU (inactive).

For `O=C(Oc1cccc2cccnc12)c1ccccc1`, which luciferase signal [1] is on record?
The luciferase signal was 44 AU (inactive).

Which fluorescence slope change [13] does the source give for `CNCCc1ccccn1` here?
The fluorescence slope change was 28.1% (inactive).

And the luciferase signal [1]?
Its luciferase signal is 64 AU (inactive).

With `COc1cc(C(=O)N2CCOCC2)cc(OC)c1OC` as the molecule, how does the luciferase signal [1] read?
Its luciferase signal is 48 AU (inactive).

With `CC(C)(C)C(=O)C(Oc1ccc(Cl)cc1)n1ccnc1` (stereo not drawn) as the molecule, how does the z-score [12] read?
The z-score was -0.18 (inactive).

For `O=C(Nc1ccccc1)OCC(CN1CCCCC1)OC(=O)Nc1ccccc1` (stereo not drawn), which fluorescence slope change [13] is on record?
Its fluorescence slope change is 147% (active).

With `CCCCOc1cc(C(=O)OCCN(CC)CC)ccc1N` as the molecule, how does the z-score [12] read?
Its z-score is 0.26 (inactive).

With `Cc1ncc(CO)c(CO)c1O` as the molecule, how does the luciferase signal [1] read?
Its luciferase signal is 160 AU (inactive).

Which results are given for `Nc1ccc2cc3ccc(N)cc3nc2c1`?
z-score [12]: -2.66 (inactive); inhibition ([2]; at 0.5 µM): -22.9% (inactive); inhibition [2, 14]: -30.9%; inhibition [2, 15]: -45.7%; inhibition [2, 16]: 99.1%; inhibition ([3]; at 0.5 µM): -33.9% (inactive); inhibition [3, 17]: -34.4%; inhibition [3, 18]: -50.2%; inhibition ([4]; at 0.5 µM): -6.54% (inactive); inhibition [4, 19]: 19.2%; inhibition [4, 20]: -34.6%; inhibition ([5]; at 0.5 µM): -1.27% (inactive); inhibition [5, 21]: -20.6%; inhibition [5, 22]: -13.2%; inhibition ([6]; at 0.5 µM): -9.07% (inactive); inhibition [6, 15]: -2.23%; inhibition [6, 16]: 84.3%; inhibition [7, 23]: 100%; inhibition ([7]; at 0.5 µM): -1.03% (inactive); inhibition [7, 24]: 115%; inhibition ([8]; at 0.5 µM): -4.99% (inactive); inhibition [8, 25]: 0.031%; inhibition [8, 26]: -30.9%; inhibition ([9]; at 0.5 µM): -51.8% (inactive); inhibition [9, 27]: -55.3%; inhibition ([9]; cisplatin combination, at 5 µM): 80.4%; inhibition [9, 28]: -6.84%; inhibition ([9]; single agent, at 5 µM): 89.8%; inhibition ([10]; at 0.5 µM): -8.62% (inactive); inhibition ([10]; cisplatin combo, at 5 µM): 83.1%; inhibition [10, 29]: 9.55%; inhibition [10, 15]: -20.8%; inhibition ([10]; single agent, at 5 µM): 73.5%; inhibition ([11]; at 0.5 µM): -34.4% (inactive); inhibition [11, 30]: -17.3%; inhibition [11, 31]: -43%; inhibition ([11]; single agent, at 0.05 µM): -52.5%; inhibition ([11]; single agent, at 5 µM): 100%

With `O=C(N/N=C/c1ccc([N+](=O)[O-])o1)c1ccc(O)cc1` as the molecule, how does the fluorescence slope change [13] read?
Its fluorescence slope change is -24% (inactive).

For `O=C(CCCN1CCC(O)(c2ccc(Br)cc2)CC1)c1ccc(F)cc1`, which luciferase signal [1] is on record?
The luciferase signal was 52 AU (inactive).

For `CCOc1nc2cccc(C(=O)O)c2n1Cc1ccc(-c2ccccc2-c2nn[nH]n2)cc1`, which z-score [12] is on record?
Its z-score is 0.64 (inactive).

For `CCCCOC(=O)c1ccc(O)cc1`, which luciferase signal [1] is on record?
The luciferase signal was 88 AU (inactive).

With `N=C(N)N1CCc2ccccc2C1` as the molecule, how does the z-score [12] read?
The z-score was 0.125 (inactive).

Which z-score [12] does the source give for `O=C(O)CN(CCN(CC(=O)O)CC(=O)O)CCN(CC(=O)O)CC(=O)O` here?
Its z-score is 4.38 (active).

With `CCN(CC)CCc1nc(-c2ccccc2)no1` as the molecule, how does the fluorescence slope change [13] read?
The fluorescence slope change was 14.4% (inactive).

Which luciferase signal [1] does the source give for `CC1CC(OC(=O)c2ccccc2O)CC(C)(C)C1` (stereo not drawn) here?
The luciferase signal was 140 AU (inactive).

Which z-score [12] does the source give for `CC(C(=O)O)c1ccc2c(c1)Cc1cccnc1O2` (stereo not drawn) here?
Its z-score is 0.415 (inactive).

With `CN1C(=O)OC(C)(C)C1=O` as the molecule, how does the fluorescence slope change [13] read?
Its fluorescence slope change is 1.5% (inactive).

Which luciferase signal [1] does the source give for `OC1(c2ccc(Cl)c(C(F)(F)F)c2)CCN(CCCC(c2ccc(F)cc2)c2ccc(F)cc2)CC1` here?
Its luciferase signal is 60 AU (inactive).

Which luciferase signal [1] does the source give for `CN(C(=O)C(Cl)Cl)c1ccc(OC(=O)c2ccco2)cc1` here?
The luciferase signal was 44 AU (inactive).

Which luciferase signal [1] does the source give for `Oc1c(I)cc(Cl)c2cccnc12` here?
Its luciferase signal is 52 AU (inactive).

Which luciferase signal [1] does the source give for `CN(C(=O)CN(CCO)CC(=O)N(C)C(C)(C)Cc1ccccc1)C(C)(C)Cc1ccccc1` here?
Its luciferase signal is 32 AU (inactive).

With `CC(=O)CC(c1ccc([N+](=O)[O-])cc1)c1c(O)c2ccccc2oc1=O` (stereo not drawn) as the molecule, how does the fluorescence slope change [13] read?
Its fluorescence slope change is 22.3% (inactive).

With `CCCCCCC[N+](CC)(CC)CCCCc1ccc(Cl)cc1` as the molecule, how does the fluorescence slope change [13] read?
The fluorescence slope change was 178% (active).

For `CC(=O)N[C@@H](CC(C)C)C(=O)O`, which luciferase signal [1] is on record?
Its luciferase signal is 56 AU (inactive).

For `Cc1cccc(C)c1NC(=O)CN1CCN(CCCC(c2ccc(F)cc2)c2ccc(F)cc2)CC1`, which fluorescence slope change [13] is on record?
The fluorescence slope change was 64.3% (active).

Which luciferase signal [1] does the source give for `NCCNCCNCCN` here?
Its luciferase signal is 64 AU (inactive).
